Measurements from PubChem BioAssay (NCI).
This is part of a sample that, as a whole, favours compounds with a hit. Of some 83,000 tested, about 20% had one in any assay.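 Growth was measured after 48 h exposure to one concentration of compound in 96-well plates. Values under 10 count as active.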 A number with no mark means an inactive call. Active and inactive are the calls of the source.

The compounds below were run on EKVX NSCLC (assay: NCI-60 one-dose screen, 48 h (100 = growth as untreated, 0 = no growth, -100 = all killed)). Conditions: 10 µM.
Protocol: Growth inhibition of the EKVX human Non-Small Cell Lung tumor cell line is measured as a screen for anti-cancer activity. Cells are grown in 96 well plates and exposed to the test compound for 48 hours. Compounds are tested at a single concentration, which is 10^-5 M for most compounds. The reported endpoint is percent growth (GI% or GIPRCNT), where numbers from 0 - 100% represent growth inhibition, and numbers from -100% - 0 represent cell death. For example, a value of 40 represents 60% growth inhibition. A value of 0 means no net growth occurred over the course of the experiment. A value of -40 indicates 40% of cells at the beginning of the experiment died by the end of the experiment. A value of -100 means all cells are dead at the end of the experiment.
NCI-60 Human Tumor Cell Lines Screen was performed using the standard one-dose NCI protocol, which is described in more detail at https://dtp.cancer.gov/discovery_development/nci-60/default.htm.
Compounds with GIPRCNT values below 10 were considered active. Activity score was based on GIPRCNT using the following formula: […]
Score is 0 for GIPRCNT values of 100 or above, 50 for GIPRCNT values of 0, and 100 for GIPRCNT values of -100.

For `O=c1oc2ccc(-c3ccc(F)cc3F)cc2c(=O)n1-c1ccc(Cl)c(C(F)(F)F)c1`, the growth was -4.43% (active).
With `O=C(N=Nc1c(O)[nH]c2ccc(Br)cc12)c1ccc2nc(-c3ccccc3)[nH]c2c1` the growth was -4.61% (active).
For `Cn1cc(-c2cc(N)n3nc(-c4c[nH]c5ccc(Br)cc45)cc3n2)c2cccnc21`, the growth was -86.7% (active).
`O=C(O)CCCCCCCCCCN1C(=O)/C(=C/c2cnc(-c3ccc(Cl)cc3)s2)SC1=S` was tested, and the growth was -12.5% (active).
With `CN1CCN(c2ccc(Nc3nc(N4CCN(S(=O)(=O)c5ccc(F)cc5)CC4)c4sccc4n3)cc2)CC1` the growth was -89.5% (active).
`COc1cccc2nc(Nc3cccc(NC(=O)c4ccc(CN5CCCN(C)CC5)c(C(F)(F)F)c4)c3)ccc12` was tested, and the growth was -98.9% (active).
`COc1ccc(C(=O)/C=C/c2cc(C(F)(F)F)cc(C(F)(F)F)c2)cc1S(N)(=O)=O` was tested, and the growth was -93% (active).
With `CC1(C)CC[C@]23CC[C@]4(C)[C@H](CC[C@@H]5[C@@]6(C)CC[C@H](N)C(C)(C)[C@@H]6CC[C@]54C)[C@H]2[C@H]1OC3=O` the growth was -95.4% (active).
In the case of `COc1ccc([C@H]2C(C(=O)c3ccc(Cl)cc3)C3(N[C@@H]2c2ccccc2)C(=O)Nc2ccc(Cl)cc23)cc1` (stereo not given in full), the growth is reported as 4.5% (active).
For `N[C@@H](CSSC[C@H](N)C(=O)Nc1ccc(OCC2CCCC2)cc1)C(=O)Nc1ccc(OCC2CCCC2)cc1`, the growth was -90.2% (active).

Point of comparison: `COC(=O)C[C@](O)(CCCC(C)(C)O)C(=O)O[C@H]1C(OC)=C[C@@]23CCC(=O)N2CCc2cc4c(cc2[C@@H]13)OCO4`, growth 103%. Against it:
- COc1cc(/C=C/C(=O)c2ccc(NC(=O)CSc3nnc(-c4c[nH]c5ccccc45)n3-c3ccccc3)cc2)cc(OC)c1OC — lower, 90.6%
- CC(=O)c1cc(C(=O)c2ccc3c(c2)NC(=O)CO3)n2ccc3ccccc3c12 — lower, 75%
- CCOC(=O)c1c(CSc2ccccc2)n(C)c2cc(CN(C)C)c(O)c(CN(C)C)c12 — lower, 36.9%
- CCOC(=O)C1=C(N)N(c2ccccc2)C2=C(C(=O)CC(C)(C)C2)C1c1ccccc1OC (stereo not given) — lower, 91.9%
- C=C1CCC2C3(C)COC(c4cccc(F)c4)OC3CCC2(C)C1CC(O)C1=CCOC1=O (stereo not given) — lower, 87.9%
- O=C(c1ccc(O)cc1)C1[C@H](c2ccccc2Br)[C@@H](c2ccccc2)NC12C(=O)Nc1ccc(Br)cc12 (stereo not given in full) — lower, 32%
- O=c1[nH]c2ccc(Cl)cc2cc1CSc1ccc(Nc2nccc(-c3ccc(Cl)cc3)n2)cc1 — lower, 82%
- CC(C)CCSc1nc(NC2CC2)c(C#N)c(-c2ccc(C(C)C)cc2)n1 — lower, 96.5%
- O=S(=O)(Nc1ncccn1)c1ccc(-n2c(-c3ccc(Br)cc3)nc(-c3ccccc3)c2-c2ccccc2)cc1 — lower, 16.1%
- CC(C)C(=O)Nc1ccc(C(=O)NC(=S)Nc2ccc(C(=O)O)cc2)cc1 — lower, 96.6%
- C/C(=C\CSc1ccccc1C(=O)O)CCCC(C)CCCC(C)CCCC(C)C (stereo not given) — lower, 43.3%
- COC[C@@H](CC(C)C)N=C1NC(=O)/C(=C/c2ccc3ncsc3c2)N1 — lower, 17.8%
- CCCn1c(O)c(N=Nc2nc(-c3cc4ccccc4oc3=O)cs2)c2cc(Br)ccc21 — lower, 92.8%
- Cc1ccc(C(=O)NNC(=O)CSc2nc3ccccc3c(=O)[nH]2)cc1 — lower, 97.2%
- O=C(O)CCCCCCCCCCN1C(=O)/C(=C/c2cnc(-c3ccccc3)s2)SC1=S — lower, 52.8%
- CCCn1c(=O)c2[nH]c(-c3ccc(OCc4nc5ccccc5[nH]4)cc3)nc2n(CCC)c1=O — lower, 55.7%
- COc1cc2c(cc1OC)/C(=C\c1sc(Nc3ccc(O)cc3)nc1O)C(C(=O)O)=N2 — lower, 59.9%
- COc1cc2oc(-c3cccc(C(=O)Nc4ccc(Cl)cc4)c3)cc(=O)c2c(OCCNC(=O)CNC(=O)OC(C)(C)C)c1OC — lower, 64.7%
- O=C(CNc1nc(-c2ccccc2)cs1)Nc1ccc([N+](=O)[O-])cc1Cl — lower, 18.5%
- Cc1ccc(CSc2nc(Cl)c(C#N)c(-c3ccc(F)cc3)n2)cc1 — lower, 79.6%
- COc1ccc(-c2nc(-c3ccccc3)c(-c3ccccc3)n2-c2ccc(S(=O)(=O)Nc3ncccn3)cc2)cc1OC — lower, 63.6%
- CN1C(=O)N(C)C2SC(N/N=C/c3ccc(F)cc3)=NC21 (stereo not given) — lower, 77.2%
- CCOC(=O)CNC(=O)CN(Cc1ccccc1)C(=O)[C@@]1(C)CCC[C@]2(C)[C@H]3CC4C(C(C)C)=C[C@]3(CC[C@H]21)[C@@H]1C(=O)CCC(=O)[C@H]41 — lower, 66.2%
- Cc1noc2c(Cc3ccc([N+](=O)[O-])cc3)nn(CC(=O)N/N=C/c3ccc(Br)cc3)c(=O)c12 — lower, 90.2%
- CC(C)C1=C[C@@]23CC[C@@H]4[C@](C)(CCC[C@]4(C)C(=O)NCc4ccccc4)[C@H]2C[C@@H]1[C@H]1C(=O)CCC(=O)[C@H]13 — lower, 49.8%
- O=C(Cn1cc(CSc2nnc3oc4ccccc4n23)nn1)Nc1ccc(Br)cc1 — lower, 78.5%
- O=c1[nH][nH]c(Nc2ccccc2)c1N=Nc1ccc(F)cc1 — lower, 72.1%
- O=C(c1ccc(O)cc1)C1[C@H](c2ccccc2Br)[C@@H](c2ccccc2)NC12C(=O)Nc1ccc(Cl)cc12 (stereo not given in full) — lower, 10.5%
- S=c1nc(-c2ccccc2)cc(-c2cc3ccccc3nc2Cl)[nH]1 — lower, 70%
